Consider 46 compounds from PubChem BioAssay.

Structures are written as SMILES. Several values for one entry are separate records, joined by “and”; a condition that tells them apart may be missing. Equal values may be shown once. Activity calls are given as the source filed them. Unless noted, no rule for the calls is given here.

The test system of assay [1] is Aerobactin synthetase IucA (Klebsiella pneumoniae, hypervirulent). The experiment in a line: biochemical IucA inhibition screen of LOPAC library by absorbance (AID 1346212).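 Also: 100% = no compound wells and 0% = no enzyme wells.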 As to conditions: IucA enzyme assay, absorbance (OD) readout; stronger effect = lower value;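 tested at 8 µM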.
Assay [2] can be described thus: compounds altering circadian rhythm period length – cell-based, LOPAC library, luminescence reporter (AID 2774).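 Also: values are relative to mean of DMSO wells on each plate.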 As to conditions: circadian reporter cells, at 7 µM, actives lie on both sides.
Assay [3] has as its system Hepatitis C virus NS3 helicase. The experiment in a line: blockers of NS3h binding to ssDNA – biochemical, fluorescence polarization, LOPAC1280 library, primary screen (AID 687035; in the data active = inhibition above about 37%). To be noted: Purified HCV NS3 helicase, Cy5-dT15 ssDNA binding fluorescence polarization; stronger effect = higher value; concentration not given here. A general note: Polarisation of emitted light reports the rotation of a fluorescent probe.

Assay [4] can be described thus: compounds altering Cy5-DNA-NS3h complex signal – biochemical, LOPAC1280, artefact control for HCV NS3 helicase inhibitor project (AID 687037). To be noted: Cy5-DNA-NS3h complex fluorescence interference counterscreen. (A counterscreen serves to expose hits that act by an unwanted route or on another target.)
A short description of assay [5]: viability loss with induced miR-34 in A549 – imaging, A549 dox-inducible miR-34, nuclei and caspase counts, primary screen (AID 1347080;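 active = compounds whose cell count with miR-34 switched on is under 0.7 times the count with it off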). As to conditions: A549 miR-34 inducible, Hoechst nuclei count, 48 h.
Assay [6] is described as follows: blockers of cellular phospholipid synthesis – cell-based, LOPAC library, screen 4, primary screen (AID 1347384). To be noted: animal cells, phospholipid biosynthesis inhibition screen; at 10 µM.
Assay [7] is described as follows: MELAS cybrid and Rieske KO viability enhancers – cell-based, MELAS cybrids, Rieske KO mouse fibroblasts, CellTiter-Glo, primary screen (AID 1508586;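 active = mean z-score across replicates of 1.96 or higher in either the MELAS or the Rieske mutant cell line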;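 also: z relative to plate mean and SD of compound and empty wells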). As to conditions: low glucose. For orientation: Cellular ATP, detected with luciferase, serves as a proxy for viable cell number.
The nature of assay [8]: galactose survival enhancers in mitochondrial complex I cybrids – cell-based, galactose medium, ATP luminescence, primary screen (AID 1645843;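 active = z-score of at least 1.8 in each of two replicates, scored against plate mean and spread of sample wells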;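 also: positive z means more ATP and so rescue of galactose-driven cybrid death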). To be noted: complex I mutant cybrid cells, 72 h, stronger effect = higher value.
A short description of assay [9]: compounds altering viability of human ES cells (AID 493140).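 Also: cells exposed to compounds for four days before counting.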 To be noted: human embryonic stem cell survival screen; stronger effect = higher value.
The nature of assay [10]: chitosan synthesis blockers in C. neoformans – flow cytometry, Cibacron Brilliant Red staining (AID 1347148).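 Also: compound exposure lasted three days at 37 degrees C.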 As to conditions: Cryptococcus neoformans chitosan, stronger effect = lower value; at 10 µM unless noted.
Setting [11] is: measured here: relative caspase fold change +Dox/-Dox.
[12] abbreviates: measured here: total cells with miR-34 induction, stronger effect = lower value.
[13] abbreviates: measured here: total cells without miR-34 induction.

Broadly, the remaining activity is the signal under treatment as a percentage of the control signal. For `O=S(=O)(c1cccc2c(Cl)cccc12)N1CCCNCC1`, in assay [1], the remaining activity was 110% (inactive).
Still for that read-out and setting: the result for `N#C/C(=C\c1ccc(O)c(O)c1)C(=O)N1CCc2ccccc21` reads 107% (inactive).
Same read-out and setting: for `Cc1ccc([N+](=O)[O-])cc1S(=O)(=O)N(C)C` the value was 108% (inactive).
Consider `CCc1cccc(N(C)C(N)=Nc2cccc3ccccc23)c1`, for which the remaining activity in assay [1] was 96.2% (inactive).
The same measure, in the same setting: the result for `CCCC1O[C@@H]2C[C@H]3[C@@H]4CCC5=CC(=O)C=C[C@]5(C)[C@H]4[C@@H](O)C[C@]3(C)[C@]2(C(=O)CO)O1` (stereo partly drawn) reads 115% (inactive).
In the case of `COc1ccc(CCNC[C@@H](O)c2ccc(O)cc2)cc1OC`, the remaining activity in assay [1] was 91.4% (inactive).
`N#C/C(=C\c1ccc(O)c(O)c1)C(=O)NCc1ccccc1`: the remaining activity in assay [1] was 101% (inactive).
On the same count and under the same terms, the result for `COC(=O)[C@H](NC(=O)c1cc(-c2ccccc2)nc2ccccc12)c1ccccc1` reads 97.3% (inactive); that for `COc1cc(C(O)CO)ccc1OS(=O)(=O)O` (stereo not drawn), 99.3% (inactive).
On the same count and under the same terms, the result for `Fc1ccc(C(OCCCc2cnc[nH]2)c2ccc(F)cc2)cc1` reads 111% (inactive); that for `O=C(O)/C=C/C(O)c1ccc(Cl)cc1` (stereo not drawn), 120% (inactive).
On the same count and under the same terms, for `CCN1CCC[C@H]1CNC(=O)c1cc(S(N)(=O)=O)ccc1OC` the value was 122% (inactive).
As to `O=C1N=c2cc(Cl)c(Cl)cc2=NC1=O`, the remaining activity in assay [1] was 110% (inactive).
Still for that read-out and setting: for `Cc1ccc(OC[C@H](O)[C@H](C)NC(C)C)c2c1CCC2` the value was 101% (inactive); for `COc1cc([C@@H]2c3cc4c(cc3[C@@H](O[C@@H]3O[C@@H]5CO[C@@H](C)O[C@H]5[C@H](O)[C@H]3O)[C@H]3COC(=O)[C@H]23)OCO4)cc(OC)c1O`, 127% (inactive); for `N#Cc1cc2nc(O)c(O)nc2cc1[N+](=O)[O-]`, 86.8% (inactive).
Take `OC[C@H]1O[C@@H](n2cnc3c(NC4CCCCC4)ncnc32)[C@H](O)[C@@H]1O`: the remaining activity in assay [1] is 93.2% (inactive).
On the same count and under the same terms, the result for `CCCCCN(CCCCC)C(=O)C(CCC(=O)O)NC(=O)c1ccc(Cl)c(Cl)c1` (stereo not drawn) reads 110% (inactive).
Still for that read-out and setting: the result for `CC(C)Oc1cccnc1N(C)C1CCN(Cc2ccc(I)cc2)CC1` reads 97.8% (inactive).
Still for that read-out and setting: for `Brc1c(Br)c(Br)c2[nH]cnc2c1Br` the value was 110% (inactive); for `c1cc(CN2CCCCC2)cc(OCCCNc2nc3ccccc3s2)c1`, 101% (inactive).
With `N[C@@H](Cc1cnc[nH]1)C(=O)O`, in assay [1], the remaining activity was 113% (inactive).
On the same count and under the same terms, for `N=C(N)c1ccc(N)cc1` the value was 112% (inactive); for `CC(C)(C)NCC(O)COc1nsnc1N1CCOCC1` (stereo not drawn), 109% (inactive).
Still for that read-out and setting: the result for `COc1cccc(NC(=O)/C=C/c2ccc(Cl)cc2)c1` reads 101% (inactive); that for `Cn1c(=O)c2c(nc(/C=C/c3cccc(Cl)c3)n2C)n(C)c1=O`, 88.1% (inactive); that for `NC(=O)CNCCC(c1ccccc1)c1ccccc1`, 118% (inactive).
The same measure, in the same setting: for `COc1cc2c(cc1OC)-c1cc(=Nc3c(C)cc(C)cc3C)n(C)c(=O)n1CC2` the value was 97.5% (inactive); for `O=C1NC(=O)C(c2ccccc2[N+](=O)[O-])=C1Nc1ccc(O)c(Cl)c1`, 95% (inactive); for `Cc1cccc(C)c1OCC(N)C(C)C` (stereo not drawn), 97.7% (inactive).
Regarding `CCCn1c(=O)c2[nH]c(-c3ccc(OCC(=O)Nc4ccc(C#N)cc4)cc3)nc2n(CCC)c1=O`, the remaining activity in assay [1] is 109% (inactive).
On the same count and under the same terms, the result for `N#CC(=C(/N)Sc1ccccc1N)/C(C#N)=C(\N)Sc1ccccc1N` reads 104% (inactive).
Same read-out and setting: the result for `CCNC(=O)[C@H]1O[C@@H](n2cnc3c(N)nc(NCCc4ccc(CCC(=O)O)cc4)nc32)C(O)[C@H]1O` (stereo partly drawn) reads 109% (inactive); that for `CC1(C)CCC=[N+]1[O-]`, 120% (inactive).
The same measure, in the same setting: the result for `Nc1nc(Nc2ccccc2)nc2c1ncn2[C@@H]1O[C@H](CO)[C@@H](O)[C@H]1O` reads 106% (inactive); that for `COC(=O)C(C)(N)Cc1ccc(O)cc1` (stereo not drawn), 114% (inactive).
For `CC1=C(/C=C/C(C)=C/C=C/C(C)=C/C(=O)Nc2ccc(O)cc2)C(C)(C)CCC1`, in assay [1], the remaining activity is 97.1% (inactive).
On the same count and under the same terms, the result for `CC(N)=NCc1cccc(CN)c1` reads 103% (inactive); that for `NC(=O)c1ncn([C@@H]2O[C@H](CO)[C@@H](O)[C@H]2O)c1O`, 122% (inactive); that for `COc1ccc2c(c1)c(CC(=O)O)c(C)n2C(=O)c1ccccc1`, 111% (inactive).
Still for that read-out and setting: for `C1CCC(N=C(NC23CC4CC(CC(C4)C2)C3)N2CCOCC2)CC1` the value was 122% (inactive); for `C#Cc1ccc2c(c1)C(=O)N(C)Cc1c(C(=O)OCCCc3nc(C(=O)O)c4n3-c3ccc(C#C)cc3C(=O)N(C)C4)ncn1-2`, 97.1% (inactive); for `C[C@@H](CN1CCC(Cc2ccccc2)CC1)[C@@H](O)c1ccc(O)cc1`, 92.9% (inactive).
On the same count and under the same terms, for `O=C1O/C(=C/Br)CCC1c1cccc2ccccc12` (stereo not drawn) the value was 112% (inactive).
Usually inhibition stands for the change of the read-out against control, counted positive when it falls. As for `NCCc1ccc(S(=O)(=O)F)cc1`, in assay [2], the period change was -0.1 h (inactive). Besides, in [3], the inhibition was -2% (inactive). Further, in assay [4], the fluorescence ratio (interference) was 0.9 (inactive). In assay [1], the remaining activity was 99.4% (inactive). In addition, the fold change is 1.01 (inactive) and 0.94 (inactive) in [5] (stronger effect = lower value); 0.956 and 0.406 in [5] (setting [11]). Further, the cell count is 10400 and 7770 in assay [5] (setting [12]); 10400 and 8270 in [5] (setting [13]). In assay [6], the compound was classed as inactive. Moreover, the z-score is -0.305 (inactive) in assay [7] (MELAS cybrid survival, CellTiter-Glo 48 h, stronger effect = higher value); -1.62 in assay [7] (Rieske KO mouse fibroblast survival, CellTiter-Glo 72 h); 0.125 (inactive) in [8].
Turning to `N#C/C(=C\c1ccc(O)c(O)c1)C(N)=S`, the survival in assay [9] is 132 (inactive). Further, in [1], the remaining activity is 89.1% (inactive). The figures for the fold change in [5] (stronger effect = lower value) and in assay [5] (setting [11]) were 0.909 (inactive) and 1.22, respectively. For the same compound, the values for the cell count in assay [5] (setting [12]) and in assay [5] (setting [13]) were 4790 and 5270, respectively. Further, in assay [10], the fold fluorescence is 5.68 [at 227 µM] (inactive).
